Calls of active or inactive are those of the source. Unless noted, calls come from the whole dose curve; as a rule, active = well fitted inhibition curve with a large enough effect; inconclusive = small, poorly fitted or top-dose-only effect; inactive = flat fitted curve, though single readings scatter.

Chain of Estrogen receptor (Homo sapiens) (P03372 whole entry, looked up): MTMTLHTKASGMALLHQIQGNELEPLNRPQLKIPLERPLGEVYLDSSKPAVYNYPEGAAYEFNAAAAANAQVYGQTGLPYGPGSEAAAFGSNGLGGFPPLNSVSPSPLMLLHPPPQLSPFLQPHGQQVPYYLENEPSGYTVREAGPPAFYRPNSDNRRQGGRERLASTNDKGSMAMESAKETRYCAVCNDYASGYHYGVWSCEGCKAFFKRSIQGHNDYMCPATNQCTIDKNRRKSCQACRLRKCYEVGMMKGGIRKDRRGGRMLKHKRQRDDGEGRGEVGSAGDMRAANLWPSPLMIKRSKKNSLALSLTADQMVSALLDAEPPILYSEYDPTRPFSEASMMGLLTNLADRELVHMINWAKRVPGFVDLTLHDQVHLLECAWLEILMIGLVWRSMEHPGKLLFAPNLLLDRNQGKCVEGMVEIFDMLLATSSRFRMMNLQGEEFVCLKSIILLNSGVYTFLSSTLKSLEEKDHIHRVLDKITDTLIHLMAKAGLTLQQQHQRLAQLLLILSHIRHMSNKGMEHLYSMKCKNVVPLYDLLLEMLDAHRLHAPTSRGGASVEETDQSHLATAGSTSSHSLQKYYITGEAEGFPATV
Chain of DNA dC->dU-editing enzyme APOBEC-3G (Homo sapiens) (Q9HC16 whole entry, looked up): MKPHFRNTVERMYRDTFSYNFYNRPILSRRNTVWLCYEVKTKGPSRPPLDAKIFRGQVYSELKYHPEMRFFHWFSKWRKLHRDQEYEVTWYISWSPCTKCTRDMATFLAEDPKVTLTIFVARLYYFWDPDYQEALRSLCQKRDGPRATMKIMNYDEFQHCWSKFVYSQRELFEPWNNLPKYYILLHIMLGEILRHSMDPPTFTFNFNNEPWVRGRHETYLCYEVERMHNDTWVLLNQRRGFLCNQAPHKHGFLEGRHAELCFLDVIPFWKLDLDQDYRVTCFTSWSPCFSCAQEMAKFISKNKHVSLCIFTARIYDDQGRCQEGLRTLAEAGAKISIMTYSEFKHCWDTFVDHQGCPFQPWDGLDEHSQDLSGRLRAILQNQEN
Chain of Ubiquitin carboxyl-terminal hydrolase 1 (Homo sapiens) (O94782 whole entry, looked up): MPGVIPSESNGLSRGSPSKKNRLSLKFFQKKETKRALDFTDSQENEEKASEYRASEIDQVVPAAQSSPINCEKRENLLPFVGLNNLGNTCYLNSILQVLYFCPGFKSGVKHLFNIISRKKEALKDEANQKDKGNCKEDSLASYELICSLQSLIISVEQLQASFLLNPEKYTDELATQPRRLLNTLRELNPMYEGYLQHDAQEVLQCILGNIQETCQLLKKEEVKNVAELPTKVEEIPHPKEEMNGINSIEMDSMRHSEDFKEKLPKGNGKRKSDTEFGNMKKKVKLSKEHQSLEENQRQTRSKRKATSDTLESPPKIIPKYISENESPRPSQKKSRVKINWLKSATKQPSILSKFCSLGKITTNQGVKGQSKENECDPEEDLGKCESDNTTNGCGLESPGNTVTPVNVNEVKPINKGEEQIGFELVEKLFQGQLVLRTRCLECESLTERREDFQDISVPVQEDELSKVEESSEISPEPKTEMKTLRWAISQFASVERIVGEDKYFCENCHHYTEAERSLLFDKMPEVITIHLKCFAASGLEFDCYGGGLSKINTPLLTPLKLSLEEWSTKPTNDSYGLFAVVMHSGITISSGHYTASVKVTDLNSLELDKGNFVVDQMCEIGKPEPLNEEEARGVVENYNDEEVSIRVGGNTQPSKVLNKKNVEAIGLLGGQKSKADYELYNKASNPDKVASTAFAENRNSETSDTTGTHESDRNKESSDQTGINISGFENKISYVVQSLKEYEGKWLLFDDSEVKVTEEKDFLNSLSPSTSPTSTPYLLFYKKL

The target in one assay is Ubiquitin carboxyl-terminal hydrolase 1 (Homo sapiens) (UniProt O94782). The experiment in a line: Inhibitors of USP1/UAF1: Pilot qHTS (AID 504865).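 For activity change, negative = inhibition: rhodamine fluorescence freed from ubiquitin-rhodamine substrate followed over time; top concentration of the series differs between compounds; % is set by controls: 0 for no effect and ±100 for the full control effect.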 Note: nearly all actives have a fitted effect of over 35% in size. Note: potency is the fitted concentration of half-maximal effect. The following applies: purified USP1/UAF1, Ub-rhodamine cleavage fluorescence; series mostly up to 114 µM; activity change, negative = inhibition: at the top concentration. In outline:
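1nM USP1/UAF1 + cpd, 15 min RT; start w/ Ub-Rho 150nM final; kinetic FL 480/540 nm, 6 reads q60 s. Buffer 50mM HEPES pH 7.8, 0.5mM EDTA, 1mM TCEP, 0.01% Tween-20, 0.1 mg/ml BSA.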
For the compound `NC1=NC(=O)N2CC12` (stereo not drawn), the “activity change, negative = inhibition” value was -0.595% (inactive).

For the compound `C[C@]12CCC(=O)C(O)=C1CC[C@@H]1[C@H]3CCC(=O)[C@@]3(C)CC[C@@H]12`, the “activity change, negative = inhibition” value is -9.96% (inactive).

As to `O=C(O)C(Cl)Cl`, the “activity change, negative = inhibition” value is -0.634% (inactive).

As to `O=C(O)COc1ccccc1`, the “activity change, negative = inhibition” value was 1.72% (inactive).

As for `C1CCC(NC2CCCCC2)CC1`, the “activity change, negative = inhibition” value was -7.47% (inactive).

`CCCN1CCO[C@@H]2c3cc(O)ccc3OC[C@@H]21`: the “activity change, negative = inhibition” value is 8.83% (inactive).

`CCOC(=O)c1cncn1[C@H](C)c1ccccc1`: the “activity change, negative = inhibition” value is -4.65% (inactive).

As to `Cc1cc(O)ccc1Cl`, the “activity change, negative = inhibition” value is -4.14% (inactive).

Consider `CC(=O)[O][Hg][c]1ccccc1`, for which the Potency was 50.1 µM (active).

Another assay has as its target DNA dC->dU-editing enzyme APOBEC-3G (Homo sapiens) (UniProt Q9HC16). The experiment in a line: qHTS for inhibitors of Vif-A3G interactions: Validation (AID 588379). Note: 0% is about no effect. Conditions: Vif-A3G protein interaction assay; series mostly up to 46.1 µM; activity change, negative = inhibition: at the top concentration. The gist of the method:
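HeLa cells stably expressing Vif and A3G-eYFP, 700 cells/well, incubated overnight at 37 deg C, then exposed to compound overnight at 37 deg C. Inhibition of Vif-mediated degradation read as increased yellow fluorescence (Ex 488/Em 500-530) by laser-scanning cytometry.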
As to `COc1ccc(C(=O)c2c(C)n(CCN3CCOCC3)c3cc(I)ccc23)cc1`, the “activity change, negative = inhibition” value is -0.711% (inactive).

On to `CCCN1CCO[C@@H]2c3cc(O)ccc3OC[C@@H]21`, for which the “activity change, negative = inhibition” value was -4.51% (inactive).

In the case of `CCOC(=O)c1cncn1[C@H](C)c1ccccc1`, the “activity change, negative = inhibition” value was -0.163% (inactive).

For `O=c1cccc2n1CC1CNC[C@H]2C1`, the “activity change, negative = inhibition” value is -2.75% (inactive).

Take `C[C@H]1CCCC=CC2C[C@H](O)C[C@@H]2[C@H](O)C=CC(=O)O1` (stereo partly drawn): the “activity change, negative = inhibition” value was -2.2% (inactive).

As for `CCCCCC[C@H]1C(=O)O[C@H](C)[C@H](NC(=O)c2cccc(NC=O)c2O)C(=O)O[C@@H](C)[C@@H]1OC(=O)CC(C)C`, the “activity change, negative = inhibition” value is -3.23% (inactive).

The target in the next assay is Estrogen receptor (Homo sapiens) (UniProt P03372). The experiment in a line: qHTS assay for small molecule antagonists of estrogen receptor alpha signaling (AID 588513; active = well fitted curve in the direction sought with a large enough effect in the signal ratio, with a control signal flat, not every such curve was filed as active; inconclusive = small, poorly fitted or top-dose-only effect, or effect the other way, or a change in a side signal; inactive = no such curve, though single readings can be large or run the other way; the % refers to the signal ratio; note: potency is the fitted concentration of half-maximal effect; for activity, negative = inhibition: % is set by controls: 0 for no effect and ±100 for the full control effect). Conditions: ER-alpha-UAS-bla HEK293, beta-lactamase ratio, antagonist mode; series mostly up to 76.9 µM; activity, negative = inhibition: at the top concentration. The gist of the method:
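Beta-lactamase reporter, antagonist mode, HEK 293 GripTite cells; 0.5nM E2 stimulus, 18 h, 37 C; CCF4 dye 2 h RT; fluorescence. IC50 and efficacy from Hill fits, normalized to E2 and DMSO.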
(qHTS replaces the single test concentration by a dilution series.)
As for `CCOCCOC(C)=O`, the “activity, negative = inhibition” value is 25% (inactive).

With `O=C(O)C(Cl)Cl`, the Potency result was “inactive”.

As for `O=C(O)COc1ccccc1`, the “activity, negative = inhibition” value is 29% (inactive).

Regarding `CC(C)(O)C(=O)Nc1ccc([N+](=O)[O-])c(C(F)(F)F)c1`, the “activity, negative = inhibition” value was -27.7% (inactive).

For the compound `Nc1ccc(Sc2ccc(N)cc2)cc1`, the “activity, negative = inhibition” value was 6.8% (inactive).

On to `O=[N+]([O-])/N=C1\NCCN1Cc1ccc(Cl)nc1`, for which the “activity, negative = inhibition” value was -17.5% (inactive).

On to `CCCCC(CC)COC(=O)c1ccccc1C(=O)OCC(CC)CCCC` (stereo not drawn), for which the Potency result is “inactive”.

Turning to `c1ccc2occc2c1`, the Potency entry was “inactive”.

Regarding `C1CCC(NC2CCCCC2)CC1`, the Potency entry was “inactive”.

In the case of `C=CC(=O)NCNC(=O)C=C`, the Potency entry was “inactive”.

On to `O=[N+]([O-])c1c(Cl)c(Cl)cc(Cl)c1Cl`, for which the “activity, negative = inhibition” value was -4.47% (inactive).

With `O=C(O)COc1nc(Cl)c(Cl)cc1Cl`, the “activity, negative = inhibition” value is -3.75% (inactive).

As for `Nc1ccc(Cl)cc1`, the “activity, negative = inhibition” value is -19.4% (inactive).

`Cc1cc(O)ccc1Cl`: the “activity, negative = inhibition” value is -6.13% (inactive).

`C=CCC1=C(C)C(OC(=O)C2C(C=C(C)C)C2(C)C)CC1=O` (stereo not drawn): the Potency entry is “inactive”.

In the case of `O=C(Nc1ccccc1-c1ccc(Cl)cc1)c1cccnc1Cl`, the “activity, negative = inhibition” value is -4.15% (inactive).

`O=S(=O)(c1ccc(Cl)cc1)c1ccc(Cl)cc1`: the Potency entry is “inactive”.

On to `O=[N+]([O-])c1c2ccccc2cc2ccccc12`, for which the “activity, negative = inhibition” value was 10.2% (inactive).

As for `CC(=O)[O][Hg][c]1ccccc1`, the Potency was 2.24 µM [inconclusive] (active).

In the case of `OCCCBr`, the “activity, negative = inhibition” value was 1.39% (inactive).

Turning to `c1cc2ccc3cccc4ccc(c1)c2c34`, the Potency result was “inactive”.

In the case of `O=S(=O)(O)C(F)(F)C(F)(F)C(F)(F)C(F)(F)F`, the “activity, negative = inhibition” value is 14.7% (inactive).

`COCCOCCO`: the “activity, negative = inhibition” value was -18.7% [at 2.03 mM] (inactive).

The record behind these values is PubChem BioAssay (NCATS).
